TRHR PAM = allosterically enhances the human TRH receptor; enhancement, % at 2 µM; actives 0.66% (n = 360,000); TRHR cells, fluo-8 calcium fluorescence, EC20 TRH enhancement; in the data active = enhancement above about 30%; note: 0% is about no effect
Target sequence (P34981 whole entry, looked up): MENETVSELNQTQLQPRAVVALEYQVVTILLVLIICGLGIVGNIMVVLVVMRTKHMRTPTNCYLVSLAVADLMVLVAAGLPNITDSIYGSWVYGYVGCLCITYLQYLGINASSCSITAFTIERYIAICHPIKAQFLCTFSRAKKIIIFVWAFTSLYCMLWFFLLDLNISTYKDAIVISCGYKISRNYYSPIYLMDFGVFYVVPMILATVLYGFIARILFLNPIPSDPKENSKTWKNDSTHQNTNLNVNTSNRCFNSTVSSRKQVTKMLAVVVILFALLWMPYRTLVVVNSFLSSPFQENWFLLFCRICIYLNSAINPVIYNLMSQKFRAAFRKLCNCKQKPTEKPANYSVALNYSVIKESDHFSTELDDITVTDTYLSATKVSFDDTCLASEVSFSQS
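TRHR-expressing cells loaded with fluo-8 calcium dye were read kinetically (ex 480/em 530) during compound addition, then stimulated with an EC20 of TRH (10 nM final). Enhancement of the Gq-mediated intracellular calcium response was scored.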
D1 antagonist = antagonists of human D1 dopamine receptor; HEK293 TREx D1 cells, calcium flux, dopamine EC80; active compounds read low; activity change, negative = inhibition, % at 10 µM; actives 3.2% (n = 360,000); P21728; AID 504652; in the data active = activity change below about -30%; note: % is set by controls: 0 for no effect and ±100 for the full control effect
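After overnight tetracycline induction at 30 C, force-coupled D1 HEK293 cells took up a no-wash calcium dye at room temperature. Compounds were added and monitored 180 s, and the response to EC80 dopamine was then recorded.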
D1 ag = human D1 receptor agonism. P21728. activation, % at 2 µM. AID 504660. actives 1% (n = 360,000). HEK293 T-REx D1 cells, calcium flux, agonist mode; note: 0% is about no effect
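Agonism was scored from calcium flux recorded over 180 s (1 read/s) after pintool compound addition, following a 10-cycle baseline. Cells were inducible force-coupled HEK293 TREx D1, plated overnight at 30 C and loaded with no-wash calcium dye.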
D1 PAM = potentiators of human D1 dopamine receptor; AID 504651; actives 0.036% (n = 360,000); HEK293 TREx D1 cells, calcium flux, dopamine EC20 potentiation; potentiation, % at 10 µM; P21728; in the data active = potentiation above about 30%; note: 0% is about no effect
TRHR ag = TRH receptor (human) agonism. P34981. actives 0.18% (n = 360,000). activation, % at 2 µM. TRHR cells, calcium flux fluo-8, FDSS agonist mode; note: 0% is about no effect
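TRHR-expressing cells loaded with fluo-8 calcium dye; 23 nL library compound pin-transferred, kinetic FDSS fluorescence (Ex 480/Em 530) recorded about 180 s for agonist-induced calcium release, before a 10 nM TRH EC20 addition for potentiator mode.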
Starred values were filed as active, the others as inactive. Most compounds without a hit are left out; they make up all but 4.7% or so of the library. Cut-off read from the data, not from the text of the source, unless noted: active = activation above about 30%; inactive = the rest.

CCOc1ccc(NC(=O)Nc2cc(OCC(F)(F)F)cc(OCC(F)(F)F)c2)cc1 was read as TRHR PAM 5, D1 antagonist -37*, D1 ag 17, D1 PAM -3 and TRHR ag 0.
Screening N[C@@H](Cc1ccc(O)cc1)c1nnc([C@H](CCC(=O)O)NC(=O)C2CCNCC2)o1 returned TRHR PAM -11, D1 antagonist -41*, D1 ag -1, D1 PAM -2 and TRHR ag 0.
Screening COc1cccc(N2CCN(Cc3nc4ccccc4c(=O)[nH]3)CC2)c1 returned TRHR PAM 2, D1 antagonist -62*, D1 ag 2, D1 PAM -2 and TRHR ag 0.
For O=C(CNc1cc(S(=O)(=O)N2CCCC2)ccc1OCC(F)(F)F)Nc1ccc(SC(F)F)cc1 the results were TRHR PAM -8, D1 antagonist -51*, D1 ag 11, D1 PAM -8 and TRHR ag 1.
Screening Fc1ccc(-n2ncc3c(N4CCC(Cc5ccccc5)CC4)ncnc32)cc1 returned TRHR PAM 3, D1 antagonist 15, D1 ag -1, D1 PAM -1 and TRHR ag 0.
For CCCCCCN(C(=O)CCCCCN1C(=O)NC(c2ccccc2)C(C(=O)OCc2ccccc2)=C1C)C(C(=O)NCCCC)c1ccc(OCC(=O)OC)c(C(=O)OC)c1 (stereo not drawn) the results were TRHR PAM 2, D1 antagonist -54*, D1 ag 38*, D1 PAM -5 and TRHR ag 0.
Cc1cccc(S(=O)(=O)Nc2cccc3c2C(=O)c2ccccc2-3)c1 was read as TRHR PAM -8, D1 antagonist 3, D1 ag 50*, D1 PAM 2 and TRHR ag 20.
COc1ccc(NC(=O)c2cnc[nH]2)cc1 was read as TRHR PAM -7, D1 antagonist 5, D1 ag 1, D1 PAM -4 and TRHR ag 0.
CCOCc1c(C(=O)Nc2cc(OCC)c(N3CCOCC3)cc2OCC)oc2ccccc12 was read as TRHR PAM -10, D1 antagonist 1, D1 ag 2, D1 PAM -4 and TRHR ag 0.
Screening Cc1cc(C)cc(NCc2cc3c(cc2[N+](=O)[O-])OCO3)c1 returned TRHR PAM -1, D1 antagonist -33*, D1 ag 3, D1 PAM -2 and TRHR ag 0.
For COc1ccccc1-c1noc(-c2ccc(N(C)Cc3ccccc3)c([N+](=O)[O-])c2)n1 the results were TRHR PAM -3, D1 antagonist 10, D1 ag 4, D1 PAM 0 and TRHR ag 0.
Screening O=C(c1ccc2c(c1)OCCO2)N(Cc1cccnc1)c1nc2c(F)cccc2s1 returned TRHR PAM -3, D1 antagonist -6, D1 ag 8, D1 PAM -5 and TRHR ag 0.
For CCOC(=O)N1CCC(NC(=O)C2CCCN(Cc3nc(-c4ccc(CC)cc4)oc3C)C2)CC1 (stereo not drawn) the results were TRHR PAM 10, D1 antagonist -34*, D1 ag 37*, D1 PAM -5 and TRHR ag -1.
`CCOc1ccc(CCNC(=O)c2cn(-c3ccc(OC)cc3)c(=O)c3ccccc23)cc1OCC` gave TRHR PAM -2, D1 antagonist 2, D1 ag 6, D1 PAM -3 and TRHR ag 0.
Screening COc1ccc(N(C)S(=O)(=O)c2ccc(Cl)c(C(=O)NCC(C)(C)N3CCOCC3)c2)cc1 returned TRHR PAM -4, D1 antagonist -20, D1 ag 4, D1 PAM -2 and TRHR ag 0.
`Cc1ccccc1OCC(O)CN1CCC(C)CC1` (stereo not drawn) gave TRHR PAM 6, D1 antagonist -5, D1 ag 3, D1 PAM -10 and TRHR ag 0.
`CCC1(c2ccc(OC)cc2)NC(=O)N(CC(=O)c2ccc3c(c2)OCCO3)C1=O` (stereo not drawn) gave TRHR PAM 7, D1 antagonist 35, D1 ag 32*, D1 PAM -2 and TRHR ag 3.
Screening CN(CC(=O)Nc1cccc(F)c1)C(=O)c1ccc(C(=O)c2ccccc2)cc1 returned TRHR PAM -5, D1 antagonist -60*, D1 ag 18, D1 PAM -6 and TRHR ag 4.
Cc1ccc(N=Cc2sc(O)c3ccccc23)c(C)c1 was read as TRHR PAM -4, D1 antagonist -5, D1 ag 47*, D1 PAM -1 and TRHR ag 10.
`Cc1cccc(CCNC(=O)c2cc3c(=O)n(C)c4ccccc4c3n2C)c1` gave TRHR PAM 6, D1 antagonist 9, D1 ag 2, D1 PAM 3 and TRHR ag 0.
`Cc1cccc(-c2nn3c(=O)cc(CN4CCN(S(=O)(=O)c5ccc(Cl)cc5)CC4)nc3s2)c1` gave TRHR PAM -9, D1 antagonist -10, D1 ag 1, D1 PAM 2 and TRHR ag 0.
`CC(=O)c1cc(-c2ccccc2)n(CCC(=O)Nc2ccc(C(C)C)cc2)c1C` gave TRHR PAM -2, D1 antagonist -20, D1 ag 63*, D1 PAM -8 and TRHR ag 5.
`CC(=O)Nc1ccc(S(=O)(=O)Nc2cccc3cccnc23)cc1` gave TRHR PAM -1, D1 antagonist -55*, D1 ag 2, D1 PAM -7 and TRHR ag 1.
`Cc1cccc(/N=C/c2sc3ccccc3c2O)n1` gave TRHR PAM 14, D1 antagonist 3, D1 ag 52*, D1 PAM -6 and TRHR ag 10.
For Cc1cccc(C)c1OCCN1C(=O)NC(C)(c2ccccc2)C1=O (stereo not drawn) the results were TRHR PAM 40*, D1 antagonist 1, D1 ag 5, D1 PAM 0 and TRHR ag 1.
For CN(C(=O)CSc1nc2ccccc2[nH]1)c1ccc(F)cc1 the results were TRHR PAM -1, D1 antagonist -38*, D1 ag 0, D1 PAM -7 and TRHR ag 0.
CCC(Sc1ncc(S(=O)(=O)c2ccc(Cl)cc2)c(=O)[nH]1)C(=O)Nc1ccc(OC)cc1 (stereo not drawn) was read as TRHR PAM -4, D1 antagonist 9, D1 ag -1, D1 PAM -1 and TRHR ag -1.
`CCOC(=O)CSC1=N/C(=C\c2cccnc2)C(=O)N1c1ccc(OC)cc1` gave TRHR PAM 2, D1 antagonist -7, D1 ag 1, D1 PAM -15 and TRHR ag 2.
For CC(=O)OCc1cnc(C)c2oc(=O)c(C(=O)Nc3cccc(F)c3)cc12 the results were TRHR PAM 9, D1 antagonist -46*, D1 ag 0, D1 PAM 1 and TRHR ag -1.
C=CCc1cc(C=O)cc(OC)c1OCc1ccc(Cl)cc1 was read as TRHR PAM -8, D1 antagonist -1, D1 ag 6, D1 PAM -11 and TRHR ag 0.
